Test results published in PubChem BioAssay AID1650 (Southern Research Specialized Biocontainment Screening …, 2009).
Entries with a potency or affinity are not part of this list. Activity calls are given as the source filed them. The rule behind the calls is not given here.

Test: mammalian cell viability reduction – secondary assay, cytotoxicity control for West Nile virus antiviral project, dose response (AID 1650)

| Structure (SMILES) | outcome |
| --- | --- |
| CCn1nc(C)c(CN2CCC(C(=O)Nc3cccc(-c4cccc(F)c4)c3)CC2)c1C | inactive |
| Cc1nn(Cc2ccc(Cl)cc2)c(C)c1NC(=O)CSc1nc2c(c(C(F)(F)F)n1)CCc1ccccc1-2 | inactive |
| O=C(Nc1ccc(-n2ccc(C(F)(F)F)n2)cc1)Nc1cccc(Cl)c1 | inactive |
| O=C(c1ccc2c(=O)n(Cc3ccc4c(c3)OCO4)c(=O)[nH]c2c1)N1CCN(c2ccccc2)CC1 | inactive |
| O=C1c2ccccc2C2=Nc3ccccc3SC(c3ccc(Cl)cc3)C12 (stereo not drawn) | inactive |
| Cn1cc(CN2CCCC(C(=O)Nc3cccc(-c4cc5ccccc5[nH]4)c3)C2)cn1 (stereo not drawn) | inactive |
| CCOC(=O)c1cc(-c2ccc(OC)cc2F)nc2c1c(C)nn2CCC#N | inactive |
| CCn1cc(CNCc2cn(C)nc2-c2ccc(C3CCCCC3)cc2)cn1 | inactive |
| Cn1cc([N+](=O)[O-])c(C(=O)Nc2ccn(C34CC5CC(CC(C5)C3)C4)n2)n1 | inactive |
| O=C(CN1C(=O)/C(=C/c2ccc(C(F)(F)F)cc2)Sc2ccccc21)NCCCN1CCOCC1 | inactive |
| COc1ccc(S(=O)(=O)NC2CCCC2)c(Cl)c1Cl | inactive |
| Cc1ccc(S(=O)(=O)N(C)C)cc1NC(=O)c1cncc(Br)c1 | inactive |
| CN1CCN(C(=O)CCN2C(=O)/C(=C\c3ccc(Cl)cc3Cl)SC2=S)CC1 | inactive |
| C/C(N)=C(/C#N)C(=O)COC(=O)c1cc(-c2cccc(Br)c2)nc2ccccc12 | inactive |
| O=S(=O)(/C=C/c1ccccc1)Oc1ccccc1 | inactive |
| CCOc1ccc(NCc2cc3c(C(C)(C)C)nn(-c4ccccc4)c3[nH]c2=O)cc1 | inactive |
| Cc1ccc(NC(=S)N(CCCN2CCCC2)Cc2cccn2Cc2ccc(Cl)cc2)cc1C | inactive |
| CC(NC(=O)/C=C/c1cnc2ccccc2n1)C12CC3CC(CC(C3)C1)C2 (stereo not drawn) | inactive |
| CC1CCN(c2nc3ccc(C(=O)NCCCN4CCCCC4)cc3s2)CC1 | inactive |
| O=C(Nc1ccc(F)c(Cl)c1)Nc1ccc(Cl)cn1 | inactive |
| COC1(OC)C=CC(=O)C=C1NC(=O)c1ccccc1OC(C)=O | inactive |
| CC1CCCN(CCCNC(=O)c2cc3c(s2)-c2ccccc2OC3)C1 (stereo not drawn) | inactive |
| COc1ccc(Cl)cc1NC(=O)c1nnn(CC(=O)Nc2cc(C)cc(C)c2)c1N | inactive |
